Results taken from PubChem BioAssay AID2778 (National Center for Advancing Translational Sciences (NCATS), 2010).
Results filed as inconclusive are left out. Unmarked numbers belong to inactive results. The source made the active and inactive calls. Calls come from the whole dose curve; as a rule, active = well fitted inhibition curve with a large enough effect; inconclusive = small, poorly fitted or top-dose-only effect, or effect the other way; inactive = flat fitted curve, though single readings scatter.
% is set by controls: 0 for no effect and ±100 for the full control effect; potency is the fitted concentration of half-maximal effect.

The molecules below were run against Menin (Homo sapiens) (UniProt O00255) (assay: Confirmation of Inhibitors Targeting the Menin-MLL Interaction in MLL Related Leukemias: Confirmation in an HTRF (commercial TR-FRET) Assay using His-tagged menin and biotin-labeled MLL peptide). Details: His-menin / biotin-MLL peptide binding; series mostly up to 126 µM; activity change, negative = inhibition: at the top concentration.
Menin (Homo sapiens), sequence (O00255 whole entry, looked up): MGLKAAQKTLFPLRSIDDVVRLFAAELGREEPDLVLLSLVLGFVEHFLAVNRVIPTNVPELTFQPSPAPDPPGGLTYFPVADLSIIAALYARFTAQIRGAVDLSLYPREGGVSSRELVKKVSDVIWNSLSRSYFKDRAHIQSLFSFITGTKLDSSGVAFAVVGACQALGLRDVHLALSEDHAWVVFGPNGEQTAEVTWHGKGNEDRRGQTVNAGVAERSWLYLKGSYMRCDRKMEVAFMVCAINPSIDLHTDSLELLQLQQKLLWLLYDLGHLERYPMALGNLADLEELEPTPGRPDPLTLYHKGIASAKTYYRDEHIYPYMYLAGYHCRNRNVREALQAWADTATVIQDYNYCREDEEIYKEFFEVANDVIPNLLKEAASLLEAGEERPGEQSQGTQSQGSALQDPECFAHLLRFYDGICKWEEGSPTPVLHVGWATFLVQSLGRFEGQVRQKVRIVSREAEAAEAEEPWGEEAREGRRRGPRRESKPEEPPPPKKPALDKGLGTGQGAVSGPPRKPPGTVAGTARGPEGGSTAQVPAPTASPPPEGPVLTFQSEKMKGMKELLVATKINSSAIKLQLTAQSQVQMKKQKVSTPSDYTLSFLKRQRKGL
Summary of the method: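 HTRF: His6-menin (200 nM) and biotin-MLL-w.t. peptide (80 nM) preincubated 15 min, then compounds 1 hr at ambient, before Eu-cryptate anti-His (3.5 nM) and streptavidin-XL665 (10 nM) for 1 h; 50 mM Tris-HCl pH 7.5, 50 mM NaCl, 1 mM DTT, BSA.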
In the case of `CN1CCN(CC(=O)Nc2ccc(S(=O)(=O)N(C)C)cc2)CC1`, the “activity change, negative = inhibition” value is reported as 0.239%. `CCOc1ccc(NC(=O)c2cccc(OC(=S)N3CCC(C)CC3)c2)cc1` was tested, and the “activity change, negative = inhibition” value was -5.98%. With `CCn1cnc2c1c(=O)n(CC(=O)O)c(=O)n2Cc1ccccc1` the “activity change, negative = inhibition” value was -1.56% [at 383 µM]. In the case of `N#Cc1ccc(Cl)cc1NC(=O)CNCc1cccs1`, the “activity change, negative = inhibition” value is reported as 5.39%. In the case of `CCc1ccccc1NC(=O)COc1cccc(-n2cnnn2)c1`, the “activity change, negative = inhibition” value is reported as 2.78% [at 383 µM]. `O=S(=O)(Nc1cccc(-c2cn3cccnc3n2)c1)c1ccccc1` was tested, and the “activity change, negative = inhibition” value was -4.98% [at 383 µM]. `CS(=O)(=O)c1ccc2nc(NC(=O)Nc3cccc(Cl)c3)sc2c1` was tested, and the Potency was 112 µM (active). In the case of `O=C(Nc1cc(Br)ccc1O)c1cc(-c2ccc3c(c2)OCO3)on1`, the “activity change, negative = inhibition” value is reported as -2.75% [at 383 µM]. For `CCC(=O)NC(=S)Nc1ccc(-c2nc3ccc(C)cc3s2)cc1`, the “activity change, negative = inhibition” value was -21.6%. For `CCCc1cc(=O)oc2c3c(c(Cl)cc12)OCN(CCCO)C3`, the “activity change, negative = inhibition” value was -14.5% [at 383 µM]. `CCOc1cc(CNCCc2ccc(S(N)(=O)=O)cc2)ccc1OCc1ccccc1` was tested, and the Potency was 251 µM (active). With `CCCCCC1CCC(C(=O)NCCN2CCOCC2)CC1` (centres undefined) the “activity change, negative = inhibition” value was 10.1%. In the case of `CCCC(=O)NC(c1ccccc1Cl)c1ccc2cccnc2c1O` (centres undefined), the “activity change, negative = inhibition” value is reported as -11.8%. `CCCn1c(C2CCCN2c2nc(C)cs2)nc2cc(Cl)c(Cl)cc21` (centres undefined) was tested, and the “activity change, negative = inhibition” value was 1.08%. With `CC(C)Cc1cc(C(=O)NCCCN2CCOCC2)no1` the “activity change, negative = inhibition” value was 1.92%. With `CN1CCS/C1=C/C=C1/SC(=S)N(Cc2ccccc2)C1=O` the “activity change, negative = inhibition” value was -22.5%. With `Cc1ccccc1-c1cncnc1NC1CCNCC1` the “activity change, negative = inhibition” value was -14.4% [at 383 µM]. `Cc1nc2oc3c(NCC4CCCO4)ncnc3c2c2c1COC(C)(C)C2` (centres undefined) was tested, and the “activity change, negative = inhibition” value was 11.4%. With `CC1CN(c2c3c(nc4ncnn24)CCCC3)CC(C)O1` (centres undefined) the “activity change, negative = inhibition” value was -3.06%. `NS(=O)(=O)c1ccc(NC(=O)c2ccc(-c3ccccc3)cc2)cc1` was tested, and the Potency was 63.1 µM (active). For `COc1ccc(-c2cc(-c3ccc(C)cc3)n[nH]2)c(O)c1`, the “activity change, negative = inhibition” value was -10.7% [at 383 µM]. `N=c1oc2ccccc2cc1-c1nc(-c2ccc(Cl)cc2)cs1` was tested, and the “activity change, negative = inhibition” value was -5.52%. For `c1ccc2c(c1)nc(N1CCOCC1)c1c3ccccc3[nH]c21`, the “activity change, negative = inhibition” value was -9.36% [at 383 µM]. For `COc1cnc(-c2ccccn2)nc1N(C)c1ccccc1`, the “activity change, negative = inhibition” value was 4.38%. In the case of `CCCN(CCC)CCCNC(=S)Nc1ccc2nc(N3CCCC3)cc(C)c2c1`, the “activity change, negative = inhibition” value is reported as 13.3%. For `COc1ccc2[nH]c3c(C)c4ccncc4c(C)c3c2c1`, the Potency was 89.1 µM (active). `CCCCC(=O)NC(=S)Nc1nnn(CCC)n1` was tested, and the “activity change, negative = inhibition” value was 8.69%. With `C=C1CCC[C@]2(C)C[C@H]3OC(=O)C(CNCCN(CC)CC)[C@H]3CC12` (some centres undefined) the “activity change, negative = inhibition” value was 0.515%. `CCc1nnc(NC(=O)C2(C)COC(c3ccc(OC)cc3)OC2)s1` (centres undefined) was tested, and the “activity change, negative = inhibition” value was -0.226%. In the case of `COC(=O)COc1ccc(C(C2C(=O)CC(C)(C)CC2=O)C2C(=O)CC(C)(C)CC2=O)cc1`, the “activity change, negative = inhibition” value is reported as -6.86%. `NC(=O)[C@@H]1CCCNc2c(I)cc([N+](=O)[O-])cc2C(=O)N[C@@H](CCCN=C(N)N)C(=O)N[C@@H](CCCN=C(N)N)C(=O)N1` was tested, and the “activity change, negative = inhibition” value was -15.7% [at 383 µM]. With `C[C@@H]1CN(C(=O)c2nc3ccc(Cl)cn3c2CNCC[C@@H]2C[C@@H]3C=C[C@H]2C3)C[C@H](C)O1` the “activity change, negative = inhibition” value was -3.93%. For `O=C(Nc1nnc(-c2ccccc2SCc2ccccc2)s1)Nc1ccccc1F`, the “activity change, negative = inhibition” value was -20.5%. In the case of `COc1ccccc1/C=N/n1c(N)c(S(=O)(=O)c2cccs2)c2nc3ccccc3nc21`, the “activity change, negative = inhibition” value is reported as -7.78% [at 383 µM].
